# Results as given in PubChem BioAssay (NCATS).
# Where “and” joins values, the source holds several entries; their conditions need not be identical. Equal values may be shown once. Results filed as inconclusive are left out. Where a call stands in place of a potency, no number is given. Unmarked numbers belong to inactive results. Calls of active or inactive are those of the source. Calls follow the shape of the dose curve; as a rule, active = well fitted curve in the direction sought with a large enough effect; inconclusive = small, poorly fitted or top-dose-only effect, or another doubt; inactive = no such curve, though single readings can be large; an effect the other way counts as inactive or inconclusive.
# Legend:
# [1] = qHTS Assay for Identifying Gametocytocidal Compounds (AID 743244);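 also: actives lower the fluorescent signal which means gametocytes are killed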; details: P. falciparum 3D7 stage III-V gametocytes, alamarBlue, 72 h; max response: stronger effect = lower value
# Outline: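 Compounds are pinned into medium, gametocytes (stage III–V, 3D7, 20,000 cells/well) added, and plates held 72 h at 37 °C in 5% CO2. AlamarBlue follows for 24 h before fluorescence reading.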
# [2] = qHTS assay for measurement of the activity of small molecule inhibitors on Zika virus induced Caspase-3 activity in human iPSC derived neural progenitor cells (hNPCs) (AID 1224857); also: nearly all actives have a fitted effect of over 65% in size
# Outline: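 Pretreat hNPCs with compound 1 h; infect ZIKV 2 FFU/cell; 6 h 37 C, 5% CO2; Caspase-Glo 3/7, 30 min RT; luminescence; normalize to no-virus and virus-only wells.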
SMILES,max response [1],Potency [2]
C#C[C@]1(O)CC[C@H]2[C@@H]3[C@H](C)CC4=C(CCC(=O)C4)[C@H]3CC[C@@]21C,-5.37%,inactive
CC(=O)OCC1=C(C(=O)O)N2C(=O)[C@@H](NC(=O)CSc3ccncc3)[C@H]2SC1,-9.74%,inactive
CC(C(=O)O)c1cccc(Oc2ccccc2)c1 (configuration not stated),17.6%,inactive
O=C(O)Cc1csc(-c2ccc(Cl)cc2)n1,-4.61%,inactive
C[C@H]1[C@H]2CC[C@H]3[C@@H]4CC=C5C[C@@H](N(C)C)CC[C@]5(C)[C@H]4CC[C@]23CN1C,-6.8%,inactive
C#C[C@]1(O)CC[C@H]2[C@@H]3CCc4cc(OC)ccc4[C@H]3CC[C@@]21C,-2.6%,inactive
CC[N+](C)(CC)CCOC(=O)C(O)(c1ccccc1)C1CCCCC1 (configuration not stated),-1.51%,inactive
CC(=O)O[C@]1(C(C)=O)CC[C@H]2[C@@H]3C=C(C)C4=CC(=O)CC[C@]4(C)[C@H]3CC[C@@]21C,3.72%,inactive
CN(C)CCC[C@@]1(c2ccc(F)cc2)OCc2cc(C#N)ccc21,-8.84%,inactive
O=C1OC(CN2CCOCC2)CN1/N=C/c1ccc([N+](=O)[O-])o1 (configuration not stated),-7.98%,inactive
CN1CCC[C@@H]1CCO[C@](C)(c1ccccc1)c1ccc(Cl)cc1,-0.809%,inactive
O=C(NC1CCN(CCc2c[nH]c3ccccc23)CC1)c1ccccc1,-6.9%,inactive
CCOCCn1c(N2CCCN(C)CC2)nc2ccccc21,-5.27%,inactive
Cc1cc(-c2ccccc2)nnc1NCCN1CCOCC1,-0.774% and -9.14%,inactive
NS(=O)(=O)c1ccc(Cl)c(S(N)(=O)=O)c1,-1.41%,inactive
Nc1ccc(S(=O)(=O)NCc2ccccc2)cc1,-10.6%,inactive
